The list is not random: actives were taken first. Their share in the collection is about 1.2%.
Platelet DG rel = inhibitors of platelet dense granule secretion, primary screen, cell-based, MLPCN, human platelets; human platelet-rich plasma, SFLLRN dense granule ATP release, luminescence; inhibition, %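 (compounds screened at 7.5 µM in platelet-rich plasma)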; 0.22% of 300,000 active; AID 1663, 2009;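 active = mean replicate score, as percent of positive control, at or above 50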
ABCB6 inh 2 = ABCB6 transporter inhibitors, primary screen, K562-ABCB6 cells, flow cytometry, MLPCN library. ATP-binding cassette sub-family B member 6 (Homo sapiens), Q9NP58. 0.19% of 360,000 active. K562-ABCB6 porphyrin accumulation, 1 h; stronger effect = lower value. fluorescence ratio to DMSO, % at 10 µM;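 active = fluorescence ratio to DMSO below 75%, the collection mean minus 3 SD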;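 also: signal is porphyrin accumulated inside mitochondria; lower ratio means ABCB6 inhibition with less porphyrin fluorescence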
Yeast superoxide = reduction of superoxide in aged yeast, primary screen, HTS; S. cerevisiae aged cells, superoxide DHE fluorescence; stronger effect = lower value; superoxide response (% of plate mean), % at 10 µM; 0.18% of 330,000 active;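 active = superoxide response under a set limit, about three screen SD below normal, cut at about 65% in these data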;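 also: yeast aged for seven days with compound at 30 °C before DHE staining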
VLA-4 inh = inhibition in human VLA-4 binding assay, primary screen, VLA-4 allosteric modulator project, MLPCN library, flow cytometry, VLA-4 expressing cells; Integrin alpha-4 (Homo sapiens), P13612; ligand binding flow cytometry; inhibition, % (about 7 µM as worked out from the volumes in the protocol); 0.2% of 330,000 active; AID 2557, 2010; in the data active = inhibition above about 50%
SKN-1 block = suppressors of acrylamide-induced Pgst-4::GFP reporter in worms, primary screen, SKN-1 inhibitor project, whole organism, uHTS, GFP/RFP fluorescence ratio, strain VP596 | C. elegans VP596 Pgst-4::GFP/RFP ratio, 24 h | inhibition, % at 21.8 µM | 0.49% of 360,000 active;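 active = interference check ratio from 0.5 to 1.5 plus GFP to RFP signal ratio inhibition reaching or exceeding a fixed threshold, cut at about 30% in these data, passing the limit was not always enough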
A number is an active result; ! = not confirmed by another sample.

How did Cc1ccc(F)c(C2C3C=CCC(c4cccc(-c5ccc(N(C)C)cc5)c4)C3C(=O)N2Cc2ccccc2)c1 (stereo unspecified) do in these assays?
Platelet DG rel: inactive; ABCB6 inh 2: inactive; Yeast superoxide: inactive; VLA-4 inh: inactive; SKN-1 block: 44

Results for C#CCOCCOCCOCCNc1nc(N2CCN(C(=O)CCCCCCCCCCNC(=O)[C@H](CO)n3cc(CCCSC)nn3)CC2)nc(N2CCN(C(=O)CCCCCCCCCCNC(=O)[C@H](CO)n3cc(CCCSC)nn3)CC2)n1 ?
Platelet DG rel: inactive; ABCB6 inh 2: 74; Yeast superoxide: inactive; VLA-4 inh: inactive; SKN-1 block: inactive

How did CCOC(=O)[C@]12CCC=C1N(Cc1ccccc1)C(=O)[C@H](CC(=O)NCc1cccs1)C2 do in these assays?
ABCB6 inh 2: inactive; SKN-1 block: inactive

What do the screens show for `O=C1c2ccccc2C(c2nc3ccccc3[nH]2)N1Cc1ccco1` (stereo unspecified)?
ABCB6 inh 2: inactive; SKN-1 block: inactive

Results for CC(C)NC(=O)N1c2ccccc2Sc2ccccc21 ?
Platelet DG rel: inactive; ABCB6 inh 2: inactive; Yeast superoxide: inactive; VLA-4 inh: inactive; SKN-1 block: inactive

What do the screens show for `COc1cc(Cn2c3ccc(NC(=O)CCc4ccc(O)cc4)cc3c(=O)n2C)ccc1F`?
ABCB6 inh 2: inactive; SKN-1 block: inactive

How did O=C1/C(=C/c2cccs2)SC(=S)N1CC(=O)N1CCCCC1CCO (stereo unspecified) do in these assays?
Platelet DG rel: inactive; ABCB6 inh 2: inactive; Yeast superoxide: inactive; VLA-4 inh: inactive; SKN-1 block: 44

What do the screens show for `Cn1cc(S(=O)(=O)N2CCCC2)cc1C(=O)N1CCN(c2cccc(Cl)c2)CC1`?
Platelet DG rel: 59; ABCB6 inh 2: inactive; Yeast superoxide: inactive; VLA-4 inh: inactive; SKN-1 block: inactive

How did CCOC(=O)c1cnc2c(OC)cccc2c1Nc1ccc2c(c1)OCCO2 do in these assays?
Platelet DG rel: inactive; ABCB6 inh 2: inactive; Yeast superoxide: 57; VLA-4 inh: inactive; SKN-1 block: inactive

How did CCOC(=O)C1(CCc2ccccc2)CCN(Cc2ccc(O)cc2)CC1 do in these assays?
Platelet DG rel: inactive; ABCB6 inh 2: inactive; Yeast superoxide: inactive; VLA-4 inh: inactive; SKN-1 block: inactive

What do the screens show for `O=c1oc(Nc2ccc(F)cc2)nc2ccccc12`?
Platelet DG rel: 70; Yeast superoxide: inactive; VLA-4 inh: inactive; SKN-1 block: inactive

Results for c1ccc(-c2nc3ccccc3o2)nc1 ?
Platelet DG rel: inactive; ABCB6 inh 2: inactive; Yeast superoxide: inactive; VLA-4 inh: inactive; SKN-1 block: inactive

Results for CCCC(NCC(O)COc1ccc(-c2ccccc2)cc1)c1ccccc1 (stereo unspecified) ?
Platelet DG rel: inactive; ABCB6 inh 2: inactive; Yeast superoxide: inactive; VLA-4 inh: inactive; SKN-1 block: 58

What do the screens show for `CCOCCCNC(=O)C(c1ccc(Cl)cc1)N1CCC2(CC1)OCCO2` (stereo unspecified)?
Platelet DG rel: inactive; ABCB6 inh 2: inactive; Yeast superoxide: inactive; VLA-4 inh: inactive; SKN-1 block: 37

How did Cc1c(CCOC(=O)C23CC4(C)CC(C)(CC(C)(C4)C2)C3)sc[n+]1CC(=O)c1ccccc1 do in these assays?
Platelet DG rel: inactive; ABCB6 inh 2: inactive; Yeast superoxide: inactive; VLA-4 inh: inactive; SKN-1 block: 38

What do the screens show for `CC1(Oc2ccccc2-c2ccno2)CCN(Cc2csc3ccccc23)C1` (stereo unspecified)?
ABCB6 inh 2: inactive; SKN-1 block: inactive

What do the screens show for `CCn1c(=N)n(CC(O)c2ccco2)c2ccccc21` (stereo unspecified)?
Platelet DG rel: inactive; ABCB6 inh 2: inactive; Yeast superoxide: inactive; VLA-4 inh: inactive; SKN-1 block: inactive

How did O=C(O)CCCCCCC1C(=O)NC(=O)N1CCC(O)C1CCCCC1 (stereo unspecified) do in these assays?
Platelet DG rel: 88; ABCB6 inh 2: inactive; Yeast superoxide: inactive; VLA-4 inh: inactive; SKN-1 block: inactive

What do the screens show for `COc1ccccc1-c1cnc(C(O)c2cc(C)c(OC)c(C)c2)[nH]1` (stereo unspecified)?
ABCB6 inh 2: inactive; SKN-1 block: inactive

What do the screens show for `COc1ccc(CN(C(=O)c2oc3ccccc3c2C)C2CCS(=O)(=O)C2)cc1` (stereo unspecified)?
Platelet DG rel: inactive; ABCB6 inh 2: inactive; Yeast superoxide: inactive; VLA-4 inh: inactive; SKN-1 block: 36

Results for c1csc(Cn2nnnc2CN2CCN(c3nc4ccccc4s3)CC2)c1 ?
Platelet DG rel: inactive; ABCB6 inh 2: inactive; Yeast superoxide: inactive; VLA-4 inh: inactive; SKN-1 block: 36
